Structures can show the parent of a compound that is named as a salt.
test system: Saccharomyces cerevisiae BY4741 SeMeCo community; test: z-score of subpopulation abundance vs DMSO median, subpopulation auxotrophic for HM; higher = larger share of this subpopulation than in DMSO controls; conditions: 10 µM; 24 h; SM minimal medium; subpopulation (auxotrophy): HM
Protocol: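 Fluorescent four-plasmid SeMeCo (self-establishing metabolically cooperating S. cerevisiae BY4741 community; plasmids pH-mRuby2, pL-mWasabi, pU-eCFP, pM-TagRFP657) was grown 24 h in minimal SM medium with each Selleck FDA-approved drug at 10 µM in 384-well plates. Cells were fixed and imaged by high-content confocal microscopy. For each auxotrophic subpopulation (and the prototroph), a z-score gives the deviation from the DMSO vehicle-control population median.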

| Structure (SMILES) | z-score of subpopulation abundance |
| --- | --- |
| CCC[C@@H]1C[C@@H](C(=O)N[C@@H]([C@H]2O[C@H](SC)[C@H](OP(=O)(O)O)[C@@H](O)[C@H]2O)[C@H](C)Cl)N(C)C1 [Clindamycin Phosphate] | 0.11 |
| CC(C)(C)C1CCC(CC2=C(O)c3ccccc3C(=O)C2=O)CC1 (stereo not given) [Buparvaquone] | 1.55 |
| C=CC[C@@H]1/C=C(\C)C[C@H](C)C[C@H](OC)[C@H]2O[C@@](O)(C(=O)C(=O)N3CCCC[C@H]3C(=O)O[C@H](/C(C)=C/[C@@H]3CC[C@@H](O)[C@H](OC)C3)[C@H](C)[C@@H](O)CC1=O)[C@H](C)C[C@@H]2OC [Tacrolimus (FK506)] | 1.61 |
| O=c1[nH]cc(F)c(=O)[nH]1 [Fluorouracil (5-Fluoracil, 5-FU)] | 18.4 |
| OC(CCN1CCCCC1)(c1ccccc1)C1CCCCC1 (stereo not given) [Trihexyphenidyl hydrochloride] | -0.75 |
| C[n+]1ccccc1C=NO [Pralidoxime Iodide] | 0.77 |
| CCOc1ccc2ccccc2c1C(=O)N[C@@H]1C(=O)N2[C@@H]1SC(C)(C)[C@@H]2C(=O)O [Nafcillin Sodium] | 0.22 |
| C[C@H](NCc1ccc(OCc2cccc(F)c2)cc1)C(N)=O [Safinamide Mesylate] | 1.04 |
| C[C@]12CC[C@@H]3c4ccc(OC(=O)c5ccccc5)cc4CC[C@H]3[C@@H]1CC[C@@H]2O [Estradiol Benzoate] | 0.05 |
| Cc1onc(-c2ccccc2Cl)c1C(=O)N[C@@H]1C(=O)N2[C@@H]1SC(C)(C)[C@@H]2C(=O)O [Cloxacillin Sodium] | -0.01 |
| Cc1cc(-n2c(=O)[nH]c(=O)n(C)c2=O)ccc1Oc1ccc(SC(F)(F)F)cc1 [Toltrazuril] | 0.1 |
| Cc1nc2n(c(=O)c1CCN1CCC(c3noc4cc(F)ccc34)CC1)CCCC2 [Risperidone] | 0.48 |
| CC[C@@H]1/C=C(\C)C[C@H](C)C[C@H](OC)[C@H]2O[C@@](O)(C(=O)C(=O)N3CCCC[C@H]3C(=O)O[C@H](/C(C)=C/[C@@H]3CC[C@@H](O)[C@H](OC)C3)[C@H](C)[C@@H](O)CC1=O)[C@H](C)C[C@@H]2OC [Ascomycin (FK520)] | 1.4 |
| O=c1cc(-c2ccc(O)c(O)c2)oc2cc(O)cc(O)c12 [Luteolin] | -0.39 |
| C[C@]12CC[C@@H]3c4ccc(O)cc4CC[C@H]3[C@@H]1CC[C@@H]2OC(=O)CCC1CCCC1 [Estradiol Cypionate] | -0.34 |
| CC[C@H]1OC(=O)C[C@@H](O)[C@H](C)[C@@H](O[C@@H]2O[C@H](C)[C@@H](O)[C@H](N(C)C)[C@H]2O)[C@@H](CCN2C[C@H](C)C[C@H](C)C2)C[C@@H](C)C(=O)/C=C/C(C)=C/[C@@H]1CO[C@@H]1O[C@H](C)[C@@H](O)[C@@H](OC)[C@H]1OC [Tilmicosin] | 0.93 |
| CC1(C)S[C@@H]2[C@H](NC(=O)C(c3ccccc3)S(=O)(=O)O)C(=O)N2[C@H]1C(=O)O (stereo not given in full) [Sulbenicillin Sodium] | -0.06 |
| Cc1cnc(NC(=O)C2=C(O)c3ccccc3S(=O)(=O)N2C)s1 [Meloxicam] | -0.89 |
| O=C(CCCN1CCC(O)(c2ccc(Cl)cc2)CC1)c1ccc(F)cc1 [Haloperidol] | -0.68 |
| CCCc1cc(C(N)=S)ccn1 [Protionamide] | 0.36 |

| Structure (SMILES) | z-score of subpopulation abundance |
| --- | --- |
| OCCN(CCO)c1nc(N2CCCCC2)c2nc(N(CCO)CCO)nc(N3CCCCC3)c2n1 [Dipyridamole] | 6.49 |
| N[C@@H]1CN(c2c(F)cc3c(=O)c(C(=O)O)cn([C@@H]4C[C@@H]4F)c3c2Cl)CC12CC2 [Sitafloxacin Hydrate] | 0.61 |
| CC1(C)S[C@@H]2[C@H](NC(=O)[C@H](N)c3ccc(O)cc3)C(=O)N2[C@H]1C(=O)O [Amoxicillin Sodium] | -0.22 |
| CCCCOC(=O)c1ccc(O)cc1 [Butylparaben] | -1.19 |
| Nc1ccc(S(=O)(=O)Nc2nccs2)cc1 [Sulfathiazole] | -0.53 |
| Fc1ccc(C(c2ccc(F)cc2)N2CCN(C/C=C/c3ccccc3)CC2)cc1 [Flunarizine 2HCl] | 1.01 |
| Clc1ccc(C(Cn2ccnc2)OCc2c(Cl)cccc2Cl)c(Cl)c1 (stereo not given) [Isoconazole nitrate] | 3.75 |
| CCOC(=O)C1=C(C)NC(C)=C(C(=O)OC)C1c1cccc(Cl)c1Cl (stereo not given) [Felodipine] | 4.69 |
| NC(=O)c1cn(Cc2c(F)cccc2F)nn1 [Rufinamide] | 0.75 |
| COc1ccc(CC2c3cc(OC)c(OC)cc3CC[N+]2(C)CCC(=O)OCCCCCOC(=O)CC[N+]2(C)CCc3cc(OC)c(OC)cc3C2Cc2ccc(OC)c(OC)c2)cc1OC (stereo not given) [Atracurium Besylate] | 0.41 |
| CC1=C[C@H]2C(=O)O[C@H]3C[C@@H](C/C=C(\C)C[C@@H](C)/C=C/C=C4\CO[C@H](/C1=N\O)[C@@]42O)O[C@@]1(CC[C@H](C)[C@@H](C)O1)C3.CC[C@H]1O[C@]2(CC[C@@H]1C)C[C@@H]1C[C@@H](C/C=C(\C)C[C@@H](C)/C=C/C=C3\CO[C@@H]4/C(=N\O)C(C)=C[C@@H](C(=O)O1)[C@]34O)O2 [Milbemycin Oxime] | 0.15 |
| O=C1c2cccc3c2[C@H](CCC3)CN1[C@@H]1CN2CCC1CC2 [Palonosetron] | -0.24 |
| CCCCC(F)(F)[C@@]1(O)CC[C@H]2[C@@H](CC(=O)[C@@H]2CCCCCCC(=O)O)O1 [Lubiprostone] | -0.8 |
| O=C(O)CCNC(=O)c1ccccc1 [Betamipron] | -0.4 |
| C=C1c2cccc(O)c2C(O)=C2C(=O)[C@]3(O)C(O)=C(C(N)=O)C(=O)[C@@H](N(C)C)[C@@H]3[C@@H](O)[C@H]12 [Methacycline HCl] | 0.54 |
| O=C(O)CCCCCCCC(=O)O [Azelaic acid] | -0.04 |
| CC1(C)S[C@@H]2[C@H](NC(=O)[C@H](N)c3ccccc3)C(=O)N2[C@H]1C(=O)OCOC(=O)[C@@H]1N2C(=O)C[C@H]2S(=O)(=O)C1(C)C [Sultamicillin] | 0.78 |
| CC/C(=C(\c1ccccc1)c1ccc(OCCN(C)C)cc1)c1ccccc1 [Tamoxifen] | 0.93 |
| CC1CCc2c(N3CCC(O)CC3)c(F)cc3c(=O)c(C(=O)O)cn1c23 (stereo not given) [Nadifloxacin] | 0 |
| O=C(O)CCC(=O)Nc1ccc(S(=O)(=O)Nc2nccs2)cc1 [Succinylsulfathiazole] | -0.78 |

Reference: the supplement of paper PMC8975748
